Reference: PubChem BioAssay (NCI)
This is part of a sample that, as a whole, favours compounds with a hit. Of some 79,000 tested, about 15% had one in any assay. The source made the active and inactive calls. Cut-off read from the data, not from the text of the source: active = growth inhibition above about 70%; inactive = the rest.

Columns and labels:
[1] = NCI Yeast Anticancer Drug Screen. Data for the rad52 strain (AID 147);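 note: 0% = growth of vehicle-treated control cultures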; settings: S. cerevisiae rad52 mutant growth inhibition, active compounds read high
Outline: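 Measured: yeast growth inhibition. System: strain with a defined DNA damage repair alteration. Reference: vehicle-treated control cultures.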

[2] = NCI Yeast Anticancer Drug Screen. Data for the wt1 strain (AID 149);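 note: 0% = growth of vehicle-treated wt1 cultures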; settings: S. cerevisiae wt1 strain (SPY 50644) growth inhibition, active compounds read high
Outline: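 Each compound is tested on wt1 yeast and the loss of growth versus vehicle gives the inhibition value.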

[3] = NCI Yeast Anticancer Drug Screen. Data for the rad50EPP+ strain (AID 151);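 note: 0% = growth of vehicle-treated control cultures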; settings: S. cerevisiae rad50 mutant strain, active compounds read high
Outline: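 One strain with a rad50 alteration (rad50EPP+) was compound-treated, its growth then compared to that of vehicle controls.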

[4] = NCI Yeast Anticancer Drug Screen. Data for the mgt1 strain (AID 153); settings: S. cerevisiae mgt1 mutant growth inhibition, active compounds read high
Outline: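 After exposure of the mgt1 yeast mutant to compound, growth was measured and reported as inhibition compared with vehicle controls.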

[5] = NCI Yeast Anticancer Drug Screen. Data for the rad50 strain (AID 155);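 note: 0% = growth of vehicle-only cultures of the same strain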; settings: S. cerevisiae rad50 strain growth inhibition, active compounds read high
Outline: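 Vehicle-treated cultures provide the reference for the growth inhibition reported for compound-exposed, repair-deficient yeast.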

[6] = NCI Yeast Anticancer Drug Screen. Data for the mec2-1 strain (AID 157); settings: S. cerevisiae mec2-1 strain, active compounds read high
Outline: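 Test agents were screened against the mec2-1 yeast strain, with defined DNA repair or cell cycle alteration. Growth was scored as inhibition against vehicle-only controls.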

[7] = NCI Yeast Anticancer Drug Screen. Data for the rad14 strain (AID 159);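 note: 0% = growth of vehicle-treated control cultures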; settings: S. cerevisiae rad14 strain growth inhibition, active compounds read high
Outline: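 Inhibition of growth is reported for a repair-deficient yeast mutant following compound treatment, calculated relative to cultures that received vehicle.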

[8] = NCI Yeast Anticancer Drug Screen. Data for the sgs1 mgt1 strain (AID 161);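 note: 0% = growth of cultures given vehicle only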; settings: S. cerevisiae sgs1 mgt1 strain, active compounds read high
Outline: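 Read-out: growth inhibition vs vehicle controls. Cells: mutant yeast strain deficient in DNA damage repair.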

[9] = NCI Yeast Anticancer Drug Screen. Data for the CLN2oe strain (AID 163);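 note: 0% = growth of vehicle-only control cultures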; settings: S. cerevisiae CLN2oe strain, active compounds read high
Outline: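 Here, growth inhibition in a cell-cycle-altered yeast strain after compound exposure was quantified against vehicle control growth.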

[10] = NCI Yeast Anticancer Drug Screen. Data for the cln2 rad14 strain (AID 165);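 note: 0% = growth equal to vehicle treated cultures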; settings: S. cerevisiae cln2 rad14 strain, active compounds read high
Outline: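 Growth of compound-exposed yeast (cln2 rad14 genotype) measured and expressed as inhibition relative to vehicle.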

[11] = NCI Yeast Anticancer Drug Screen. Data for the bub3 strain (AID 167); settings: S. cerevisiae bub3 mutant strain, active compounds read high
Outline: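 Mutant yeast screening strain plus compound; vehicle-treated cultures serve as the 0% inhibition reference.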

[12] = NCI Yeast Anticancer Drug Screen. Data for the wt2 strain (AID 169); settings: S. cerevisiae wt2 strain growth inhibition, active compounds read high
Outline: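 Genetically defined yeast strains from a DNA-repair/cell-cycle panel were used. Compound-exposed yeast growth was measured, and the inhibition was calculated relative to vehicle treatment.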

[13] = NCI Yeast Anticancer Drug Screen. Data for the mlh1 strain (AID 171);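 note: 0% = growth of vehicle-treated control cultures of the same strain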; settings: S. cerevisiae mlh1 strain growth inhibition, active compounds read high
Outline: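 Here the genetically defined yeast mutant is grown with each compound, and the extent to which its growth falls below that of vehicle-exposed cells is reported.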

[14] = NCI Yeast Anticancer Drug Screen. Data for the sgs1 strain (AID 173);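 note: 0% = growth of vehicle-only control cultures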; settings: S. cerevisiae sgs1 mutant, active compounds read high
Outline: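 Relative growth inhibition, referenced to vehicle, was determined in a yeast strain with a defined alteration affecting DNA damage repair or cell cycle control after compound exposure.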

[15] = NCI Yeast Anticancer Drug Screen. Data for the mlh1 rad18 strain (AID 175); settings: S. cerevisiae mlh1 rad18 strain growth inhibition, active compounds read high
Outline: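 In this whole-cell yeast screen, a strain with altered DNA damage repair is challenged with compound, and its growth is measured against matched vehicle-treated controls.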

[16] = NCI Yeast Anticancer Drug Screen. Data for the rad18 strain (AID 177); settings: S. cerevisiae rad18 mutant growth inhibition, active compounds read high
Outline: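 Screen uses a yeast strain with a defined lesion in DNA damage repair; compound effect is read as loss of growth compared to untreated vehicle cultures.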

[17] = at 5.0 µM (retest, dose inferred, filed as 0.5)
[18] = at 50.0 µM (retest, dose inferred, filed as 5.0)

Measured: growth inhibition

O=C(NC(=S)Nc1ccccn1)c1ccccc1
active: [5]; [17] 97% | [5]; [18] 100% | [6]; [17] 100% | [6]; [18] 100% | [15]; [17] 100% | [15]; [18] 100%
inactive: [1]; at 1.2 µM -30% | [1]; at 3.7 µM -43% | [1]; at 11.0 µM -35% | [1]; at 33.0 µM -28% | [1]; at 100.0 µM -22% | [2]; at 1.2 µM -26% | [2]; at 3.7 µM -36% | [2]; at 11.0 µM -32% | [2]; at 33.0 µM -19% | [2]; at 100.0 µM -24% | [3]; at 1.2 µM -30% | [3]; at 3.7 µM -51% | [3]; at 11.0 µM -69% | [3]; at 33.0 µM -53% | [3]; at 100.0 µM 25% | [4]; at 1.2 µM -62% | [4]; at 3.7 µM -40% | [4]; at 11.0 µM -58% | [4]; at 33.0 µM -41% | [4]; at 100.0 µM -22% | [5]; at 1.2 µM -12% | [5]; at 3.7 µM -9% | [5]; at 11.0 µM -19% | [5]; at 33.0 µM -30% | [5]; at 50.0 µM 28.7% | [5]; at 100.0 µM -14% | [6]; at 1.2 µM -73% | [6]; at 3.7 µM -55% | [6]; at 11.0 µM -51% | [6]; at 33.0 µM -54% | [6]; at 50.0 µM 25.1% | [6]; at 100.0 µM -50% | [7]; at 1.2 µM -30% | [7]; at 3.7 µM -20% | [7]; at 11.0 µM -19% | [7]; at 33.0 µM -21% | [7]; at 100.0 µM -23% | [8]; [17] -21% | [8]; [18] 50% | [8]; at 50.0 µM 60.5% | [9]; at 1.2 µM -4% | [9]; at 3.7 µM -15% | [9]; at 11.0 µM -11% | [9]; at 33.0 µM -23% | [9]; at 100.0 µM -15% | [10]; [17] 36% | [10]; [18] 10% | [10]; at 50.0 µM -9.05% | [11]; at 1.2 µM -19% | [11]; at 3.7 µM -22% | [11]; [17] 13% | [11]; at 11.0 µM -13% | [11]; at 33.0 µM 5% | [11]; [18] 57% | [11]; at 50.0 µM 63% | [11]; at 100.0 µM 19% | [12]; at 1.2 µM -32% | [12]; at 3.7 µM -32% | [12]; at 11.0 µM -38% | [12]; at 33.0 µM -27% | [12]; at 100.0 µM -20% | [13]; at 1.2 µM -38% | [13]; at 3.7 µM -34% | [13]; at 11.0 µM -26% | [13]; at 33.0 µM -40% | [13]; at 100.0 µM -37% | [14]; at 1.2 µM -54% | [14]; at 3.7 µM -71% | [14]; at 11.0 µM -47% | [14]; at 33.0 µM -36% | [14]; at 100.0 µM -31% | [15]; at 50.0 µM 19.2% | [16]; at 1.2 µM -60% | [16]; at 3.7 µM -56% | [16]; at 11.0 µM -29% | [16]; at 33.0 µM -38% | [16]; at 100.0 µM -43%

C=C(C)[C@@H]1CCc2c(O)c(O)c(=O)cc(C)c2C1
active: [1]; at 33.0 µM 77% | [1]; at 100.0 µM 98% | [2]; at 100.0 µM 99% | [3]; at 100.0 µM 98% | [4]; at 33.0 µM 90% | [4]; at 100.0 µM 98% | [5]; at 33.0 µM 80% | [5]; [18] 97% | [5]; at 50.0 µM 91.6% | [5]; at 100.0 µM 98% | [6]; [18] 99% | [6]; at 50.0 µM 93% | [6]; at 100.0 µM 98% | [7]; at 33.0 µM 85% | [7]; at 100.0 µM 99% | [8]; [18] 99% | [8]; at 50.0 µM 92.8% | [9]; at 33.0 µM 90% | [9]; at 100.0 µM 99% | [10]; [18] 93% | [10]; at 50.0 µM 91.3% | [11]; at 33.0 µM 82% | [11]; [18] 96% | [11]; at 50.0 µM 92.2% | [11]; at 100.0 µM 98% | [12]; at 33.0 µM 91% | [12]; at 100.0 µM 97% | [13]; at 33.0 µM 85% | [13]; at 100.0 µM 99% | [14]; at 33.0 µM 81% | [14]; at 100.0 µM 98% | [15]; [18] 96% | [15]; at 50.0 µM 92.2% | [16]; at 33.0 µM 76% | [16]; at 100.0 µM 98%
inactive: [1]; at 1.2 µM 0% | [1]; at 3.7 µM 21% | [1]; at 11.0 µM 38% | [2]; at 1.2 µM 7% | [2]; at 3.7 µM 25% | [2]; at 11.0 µM 37% | [2]; at 33.0 µM 58% | [3]; at 1.2 µM -3% | [3]; at 3.7 µM 8% | [3]; at 11.0 µM 39% | [3]; at 33.0 µM 68% | [4]; at 1.2 µM 10% | [4]; at 3.7 µM 26% | [4]; at 11.0 µM 41% | [5]; at 1.2 µM -10% | [5]; at 3.7 µM 11% | [5]; [17] 41% | [5]; at 11.0 µM 37% | [6]; at 1.2 µM 2% | [6]; at 3.7 µM 22% | [6]; [17] 41% | [6]; at 11.0 µM 32% | [6]; at 33.0 µM 61% | [7]; at 1.2 µM -30% | [7]; at 3.7 µM -14% | [7]; at 11.0 µM 37% | [8]; [17] 46% | [9]; at 1.2 µM 2% | [9]; at 3.7 µM 20% | [9]; at 11.0 µM 33% | [10]; [17] 3% | [11]; at 1.2 µM 8% | [11]; at 3.7 µM 23% | [11]; [17] 52% | [11]; at 11.0 µM 43% | [12]; at 1.2 µM -69% | [12]; at 3.7 µM -31% | [12]; at 11.0 µM -27% | [13]; at 1.2 µM 25% | [13]; at 3.7 µM 36% | [13]; at 11.0 µM 55% | [14]; at 1.2 µM 1% | [14]; at 3.7 µM 24% | [14]; at 11.0 µM 50% | [15]; [17] 57% | [16]; at 1.2 µM 1% | [16]; at 3.7 µM 34% | [16]; at 11.0 µM 48%
